PubChem BioAssay
Active and inactive are the calls of the source.

Key:
[1] = binders of probe aFSTL3 on microarray, primary screen, stem cell growth factor project, biochemical, small-molecule microarray, fluorescence 635/667 (AID 1064); conditions: higher = more signal;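 note: measures binding of the biotinylated anti-FSTL3 antibody to printed compounds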
[2] = binders from COS7 lysate, DM2A8 probe, primary screen, torsin A project, cell lysate, small-molecule microarray, fluorescence 635/667 (AID 1065); conditions: higher = more signal, COS7 lysate expressing mutant human TOR1A
[3] = binders of probe aFGF2 on microarray, primary screen, stem cell growth factor project, biochemical, small-molecule microarray, fluorescence 635/667 (AID 1067); conditions: higher = more signal;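 note: measures binding of biotinylated aFGF2 protein to printed compounds on slides; z-score merges feature fluorescence and signal-to-noise across triplicate slides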
[4] = binders of probe aFGF10 on microarray, primary screen, stem cell growth factor project, biochemical, small-molecule microarray, fluorescence 635/667 (AID 1071); conditions: higher = more signal;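 note: score merges 667 nm spot intensity and signal to noise from triplicate slides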
[5] = target: Neurogenic locus notch homolog protein 2 (Homo sapiens) (UniProt Q04721); experiment: Notch2 binders on small-molecule microarrays, primary screen, biochemical, small-molecule microarray, 635 nm fluorescence, stem cell growth factors (AID 1073); conditions: Notch2 binding, higher = more signal
[6] = target: Pro-neuregulin-1, membrane-bound isoform (Homo sapiens) (UniProt Q02297); experiment: NRG1 binders on small-molecule microarrays, primary screen, psychiatric disease protein project, biochemical, small-molecule microarray, fluorescence 635/667 (AID 1075); conditions: NRG1 binding, 635 nm fluorescence, higher = more signal;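 note: score combines 667 nm spot fluorescence with signal to noise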
[7] = system: Neuregulin-1 EGF-like domain; experiment: binders of neuregulin-1 EGF-like domain, primary screen, biochemical, small-molecule microarray, 635 nm fluorescence (AID 1081); conditions: small-molecule microarray binding, higher = more signal;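 note: binding of the protein to compounds printed on small-molecule microarray slides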
[8] = FRG1 promoter luciferase signal modulators, primary screen, FRG1 inhibition for FSHD, cell-based, C2C12 myotubes, firefly/Renilla luciferase, luminescence (AID 1084); conditions: higher = more signal, called active from +8 up or from −8 down
[9] = binders of probe aFST on microarray, primary screen, stem cell growth factor project, biochemical, small-molecule microarray, fluorescence 635/667 (AID 1086); conditions: higher = more signal;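 note: score merges 667 nm fluorescence with signal-to-noise of each printed compound spot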
[10] = binders of probe aHhip on microarray, primary screen, stem cell growth factor project, biochemical, small-molecule microarray, fluorescence 635/667 (AID 1087); conditions: higher = more signal;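 note: score merges spot fluorescence at 667nm with spot signal to noise ratio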
[11] = system: PRMT1 (protein arginine N-methyltransferase 1); experiment: PRMT1 binders on small-molecule microarrays, primary screen, biochemical, small-molecule microarray, 635 nm fluorescence (AID 1088); conditions: small-molecule microarray binding, higher = more signal;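 note: binding of Prmt1 protein to compounds spotted on small-molecule microarray slides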
[12] = yeast growth modulation, basal conditions, primary screen, YJM789 clinical isolate, OD600, 24 h (AID 1089);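 note: growth of clinical yeast isolate S. cerevisiae YJM 789 seeded 1000 cells per well; test concentration not given here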; conditions: S. cerevisiae YJM789 growth, higher = more signal, called active from +8 up or from −8 down
[13] = fission yeast growth modulation, primary screen, strain 972, OD600, 24 h, no modulator (AID 1090);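 note: basal condition with compound alone and no growth modifier present; test concentration not given here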; conditions: S. pombe 972 growth, higher = more signal, called active from +8 up or from −8 down
[14] = S. cerevisiae growth modulation with rapamycin, primary screen, strain BY4716, OD600, 96 h (AID 1091); conditions: higher = more signal, called active from +8 up or from −8 down; note: test concentration not given here
[15] = target: Torsin-1A-interacting protein 2 (Homo sapiens) (UniProt Q8NFQ8); experiment: LULL1 binders on small-molecule microarray, primary screen, cell lysate, human LULL1 lysate, 635/667 nm fluorescence (AID 1092); conditions: hLULL1 lysate binding, 635 nm fluorescence, higher = more signal;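 note: probe is lysate of COS7 cells overexpressing human LULL1; score merges per-feature 667 nm fluorescence with signal-to-noise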
[16] = E. coli growth modulation, two-sided OD650, primary screen, E. coli filamentation project, strain DRC41, 24 h (AID 1093); conditions: OD650, 24 h, higher = more signal, called active from +8 up or from −8 down;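 note: MC1000 strain lacking acrAB efflux and sulA so SOS filamentation is blocked; test concentration not given here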
[17] = small-molecule microarray binders of probe aLefty2, primary screen, biochemical, biotinylated probe, 635/667 nm fluorescence (AID 1094); conditions: higher = more signal;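 note: score merges spot fluorescence near 667 nm with spot signal-to-noise ratio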
[18] = system: Noggin (protein binding on small-molecule microarray); experiment: Noggin binders on small-molecule microarray, primary screen, biochemical, 635/667 nm fluorescence (AID 1095); conditions: 635 nm fluorescence, higher = more signal;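 note: score merges 667 nm feature fluorescence with signal to noise over triplicate slides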
[19] = target: Neurogenic locus notch homolog protein 3 (Homo sapiens) (UniProt Q9UM47); experiment: NOTCH3 binders on small-molecule microarray, primary screen, biochemical, 635/667 nm fluorescence (AID 1096); conditions: NOTCH3 binding, 635 nm fluorescence, higher = more signal
[20] = small-molecule microarray binders of probe aEGFR, primary screen, biochemical, biotinylated probe, 635/667 nm fluorescence (AID 1097); conditions: higher = more signal;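 note: probe is a biotinylated anti-EGFR antibody binding compounds printed on slides; score combines fluorescence near 667 nm and signal to noise of each spot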

Pro-neuregulin-1, membrane-bound isoform (Homo sapiens), sequence (Q02297 whole entry, looked up, the tested form may be a part, canonical isoform): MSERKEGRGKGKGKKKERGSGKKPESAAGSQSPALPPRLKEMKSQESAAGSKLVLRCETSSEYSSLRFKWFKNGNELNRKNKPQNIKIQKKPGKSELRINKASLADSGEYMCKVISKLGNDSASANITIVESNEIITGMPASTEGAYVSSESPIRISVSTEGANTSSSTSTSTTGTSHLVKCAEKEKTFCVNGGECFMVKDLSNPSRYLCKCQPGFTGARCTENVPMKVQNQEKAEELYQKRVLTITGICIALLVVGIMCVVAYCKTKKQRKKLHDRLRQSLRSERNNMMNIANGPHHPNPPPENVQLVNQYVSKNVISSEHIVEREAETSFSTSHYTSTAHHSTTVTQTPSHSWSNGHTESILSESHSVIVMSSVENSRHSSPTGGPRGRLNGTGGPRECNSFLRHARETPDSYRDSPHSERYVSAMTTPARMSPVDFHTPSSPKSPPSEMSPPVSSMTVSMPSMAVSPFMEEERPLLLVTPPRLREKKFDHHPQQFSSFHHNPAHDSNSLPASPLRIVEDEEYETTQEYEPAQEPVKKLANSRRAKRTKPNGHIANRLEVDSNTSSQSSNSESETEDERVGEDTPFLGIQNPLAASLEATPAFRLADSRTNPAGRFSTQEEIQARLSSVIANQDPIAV
Torsin-1A-interacting protein 2 (Homo sapiens), sequence (Q8NFQ8 whole entry, looked up): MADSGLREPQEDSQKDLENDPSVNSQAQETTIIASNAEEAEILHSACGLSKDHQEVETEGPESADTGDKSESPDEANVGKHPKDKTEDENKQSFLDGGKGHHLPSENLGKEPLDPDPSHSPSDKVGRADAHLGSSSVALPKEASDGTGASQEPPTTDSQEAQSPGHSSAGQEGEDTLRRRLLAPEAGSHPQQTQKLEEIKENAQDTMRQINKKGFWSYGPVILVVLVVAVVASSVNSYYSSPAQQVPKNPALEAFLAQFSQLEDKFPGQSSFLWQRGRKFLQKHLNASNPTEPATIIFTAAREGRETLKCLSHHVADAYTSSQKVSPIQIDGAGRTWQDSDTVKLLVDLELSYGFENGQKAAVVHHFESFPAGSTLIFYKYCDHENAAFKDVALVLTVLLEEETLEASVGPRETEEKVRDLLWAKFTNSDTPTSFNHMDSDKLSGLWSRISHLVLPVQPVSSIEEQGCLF
Neurogenic locus notch homolog protein 3 (Homo sapiens), sequence (Q9UM47 whole entry, looked up): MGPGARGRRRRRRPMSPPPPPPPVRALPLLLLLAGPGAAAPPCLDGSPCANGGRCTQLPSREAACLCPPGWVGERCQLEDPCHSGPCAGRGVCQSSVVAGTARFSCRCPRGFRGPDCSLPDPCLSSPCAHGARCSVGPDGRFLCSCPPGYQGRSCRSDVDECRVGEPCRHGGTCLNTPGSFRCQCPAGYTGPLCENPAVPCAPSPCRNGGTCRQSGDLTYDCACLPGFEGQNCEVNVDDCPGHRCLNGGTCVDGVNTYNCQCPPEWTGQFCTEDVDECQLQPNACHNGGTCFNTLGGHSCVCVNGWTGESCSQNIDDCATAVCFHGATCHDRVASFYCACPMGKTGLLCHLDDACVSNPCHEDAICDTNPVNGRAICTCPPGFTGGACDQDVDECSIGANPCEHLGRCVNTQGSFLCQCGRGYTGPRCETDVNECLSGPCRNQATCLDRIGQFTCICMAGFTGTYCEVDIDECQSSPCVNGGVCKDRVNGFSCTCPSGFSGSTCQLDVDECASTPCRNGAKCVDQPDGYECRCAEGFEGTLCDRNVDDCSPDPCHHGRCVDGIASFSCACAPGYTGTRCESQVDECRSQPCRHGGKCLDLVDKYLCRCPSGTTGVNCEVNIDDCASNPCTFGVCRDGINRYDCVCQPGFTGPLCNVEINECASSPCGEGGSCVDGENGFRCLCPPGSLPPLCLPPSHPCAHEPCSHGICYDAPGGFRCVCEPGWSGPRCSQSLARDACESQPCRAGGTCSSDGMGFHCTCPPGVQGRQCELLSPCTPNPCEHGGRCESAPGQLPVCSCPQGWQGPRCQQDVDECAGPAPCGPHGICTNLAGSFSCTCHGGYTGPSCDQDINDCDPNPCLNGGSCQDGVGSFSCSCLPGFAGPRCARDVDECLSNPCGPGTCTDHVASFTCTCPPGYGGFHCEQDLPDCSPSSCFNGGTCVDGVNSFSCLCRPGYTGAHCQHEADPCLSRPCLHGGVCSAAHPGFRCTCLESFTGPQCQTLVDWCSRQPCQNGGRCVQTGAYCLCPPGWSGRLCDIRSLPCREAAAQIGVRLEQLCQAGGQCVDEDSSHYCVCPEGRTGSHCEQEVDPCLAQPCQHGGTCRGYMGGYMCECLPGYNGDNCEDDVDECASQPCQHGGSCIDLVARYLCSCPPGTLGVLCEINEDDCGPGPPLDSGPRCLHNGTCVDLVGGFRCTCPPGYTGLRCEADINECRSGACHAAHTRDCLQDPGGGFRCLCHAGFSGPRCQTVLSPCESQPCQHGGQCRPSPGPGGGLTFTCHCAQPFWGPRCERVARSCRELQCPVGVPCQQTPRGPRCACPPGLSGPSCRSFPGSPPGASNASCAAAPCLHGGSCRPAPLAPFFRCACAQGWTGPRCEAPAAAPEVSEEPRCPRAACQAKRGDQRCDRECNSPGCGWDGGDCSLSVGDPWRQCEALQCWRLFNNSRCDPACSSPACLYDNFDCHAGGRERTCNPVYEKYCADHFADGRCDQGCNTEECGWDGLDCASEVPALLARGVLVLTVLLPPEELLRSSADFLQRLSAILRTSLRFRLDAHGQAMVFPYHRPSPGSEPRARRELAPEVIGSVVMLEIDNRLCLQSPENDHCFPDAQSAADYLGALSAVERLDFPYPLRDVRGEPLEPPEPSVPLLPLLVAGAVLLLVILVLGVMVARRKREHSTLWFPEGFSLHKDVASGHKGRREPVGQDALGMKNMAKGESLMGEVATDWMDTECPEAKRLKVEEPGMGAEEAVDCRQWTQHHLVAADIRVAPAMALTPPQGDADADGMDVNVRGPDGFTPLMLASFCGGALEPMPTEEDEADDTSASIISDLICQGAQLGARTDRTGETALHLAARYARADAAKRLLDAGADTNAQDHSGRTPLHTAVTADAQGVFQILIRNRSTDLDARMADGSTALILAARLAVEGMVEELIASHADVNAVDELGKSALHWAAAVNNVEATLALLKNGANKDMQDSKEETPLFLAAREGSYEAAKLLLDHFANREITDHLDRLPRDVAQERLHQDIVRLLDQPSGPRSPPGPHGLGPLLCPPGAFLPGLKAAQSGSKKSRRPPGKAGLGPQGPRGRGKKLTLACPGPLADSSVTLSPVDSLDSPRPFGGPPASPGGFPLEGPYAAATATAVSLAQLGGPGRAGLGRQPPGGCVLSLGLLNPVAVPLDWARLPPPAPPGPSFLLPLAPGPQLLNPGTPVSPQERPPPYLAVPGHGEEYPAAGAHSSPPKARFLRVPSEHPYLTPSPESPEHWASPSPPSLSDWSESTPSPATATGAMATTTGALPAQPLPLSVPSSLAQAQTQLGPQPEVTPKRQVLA

Compound | composite z-score [1] | composite z-score [2] | composite z-score [3] | composite z-score [4] | composite z-score [5] | composite z-score [6] | composite z-score [7] | z-score [8] | composite z-score [9] | composite z-score [10] | composite z-score [11] | z-score [12] | z-score [13] | z-score [14] | composite z-score [15] | z-score [16] | composite z-score [17] | composite z-score [18] | composite z-score [19] | composite z-score [20]
CCCCCC1=C2CNC(Cc3ccccc3)(C(=O)OC)C=C2C(C)C1=O (stereo not given) | 1.16 | 0.249 | -0.0593 | 0.279 | 0.227 | 0.932 | 0.446 | 1.53 (inactive) | 0.602 | 0.604 | -0.488 | 0.194 (inactive) | -0.331 (inactive) | 1.2 (inactive) | 2.5 | -0.791 (inactive) | 0.226 | -1.49 | -0.638 | -0.0632
[N-]=[N+]=Nc1ccccc1C[C@@]1(C(=O)NCC(O)CO)N=C(c2ccc(OCCCO)cc2)O[C@@H]1c1ccccc1 (stereo not given in full) | 0.134 | -0.243 | -0.073 | 0.165 | 0.513 | 0.706 | 1.1 | -2.46 (inactive) | 0.146 | -0.0994 | 0.376 | -0.558 (inactive) | -1.09 (inactive) | -1.31 (inactive) | 2.81 | 0.883 (inactive) | -0.0021 | -0.264 | -0.405 | -0.151
O=C(N1CCOCC1)[C@@]1(Cc2ccccc2)COC(c2ccc(OCCCO)cc2)=N1 | 1.06 | 0.615 | 0.0094 | 0.64 | 0.763 | 1.49 | 1.06 | -1.28 (inactive) | 0.48 | 0.264 | 0.88 | -0.731 (inactive) | -5.55 (inactive) | -1.39 (inactive) | 2.95 | 2.88 (inactive) | 0.588 | -0.622 | 0.116 | 0.518
C=CCNC(=O)[C@@H]1[C@H]2C(=O)O[C@H](c3ccccc3)[C@H](c3ccccc3)N2[C@H](c2ccc(OCCO)cc2)[C@@]12C(=O)Nc1ccc(C#CC3(O)CCCCCC3)cc12 | 0.0068 | 0.927 | -0.0765 | 0.592 | 1.21 | 1.29 | 1.29 | 0.803 (inactive) | 0.551 | -0.0994 | 1.45 | 1.84 (inactive) | 0.267 (inactive) | 4.71 (inactive) | 2.55 | 1.2 (inactive) | 0.0208 | 1.03 | 1.07 | 0.0519
COCCOC(=O)N1C(=O)[C@@]2(c3cc(C#CCCO)ccc31)[C@H](c1ccc(OCCO)cc1)N1[C@H](c3ccccc3)[C@H](c3ccccc3)OC(=O)[C@H]1[C@@H]2C(=O)N1CCCCCCC1 | 3.17 | 1.15 | 0.487 | 1.08 | 1.37 | 1.65 | 1.16 | 0.278 (inactive) | 2.65 | 3.2 | 1.54 | 0.869 (inactive) | 0.277 (inactive) | 3.69 (inactive) | 2.82 | -0.405 (inactive) | 1.62 | 1.49 | 1.04 | 0.611
COc1ccc(CCNC(=O)[C@@H]2c3ccccc3C(=O)N(Cc3ccccc3OC)[C@H]2c2ccc(CO)cc2)cc1 | -0.26 | 0.678 | 0.0021 | 0.131 | 1.03 | 1.29 | 1.31 | -2.5 (inactive) | 0.428 | -0.266 | 1.53 | -1.23 (inactive) | 0.294 (inactive) | -0.323 (inactive) | 2.62 | -0.1 (inactive) | -0.172 | 0.0564 | 0.852 | -0.105
[N-]=[N+]=NCc1ccccc1[C@@H]1OC(c2ccc(OCCCO)cc2)=N[C@]1(Cc1ccccc1N=[N+]=[N-])C(=O)O | 0.535 | 0.326 | 0.294 | 1.14 | 1.55 | 1.89 | 1.3 | 1.22 (inactive) | 1.28 | 0.455 | 1.48 | -0.282 (inactive) | -1.64 (inactive) | -0.794 (inactive) | 3.13 | -0.0956 (inactive) | 0.515 | -0.0626 | 1.11 | 0.439
C=CCC(OC(C)=O)[C@@H]1[C@@H](N(Cc2ccc(-c3ccccc3)cc2)C(=O)c2cccc3ccccc23)c2cc(OCCCO)ccc2N1C(=O)Cc1ccc(OC)cc1 (stereo not given in full) | 0.0714 | -0.205 | -0.108 | -0.234 | -0.559 | -0.229 | -0.757 | -0.72 (inactive) | 0.165 | 3.52 | -0.159 | -0.774 (inactive) | 0.0643 (inactive) | -0.631 (inactive) | -0.203 | -1.09 (inactive) | 0.0748 | 0.417 | -0.477 | 0.122
CC1CC/C=C\[C@H]2OC34C=CCN(CCN5CCOCC5)C(=O)[C@H]3N(CCCO)C(=O)[C@@H]4C2C(=O)O1 (stereo not given in full) | -0.215 | 0.0721 | -0.183 | -0.0957 | -0.475 | -0.376 | 1.07 | 0.149 (inactive) | -0.354 | -0.0994 | -0.536 | 0.236 (inactive) | -0.218 (inactive) | 0.585 (inactive) | -0.299 | -0.546 (inactive) | -0.21 | -0.639 | -0.271 | -0.239
CC(C)C(CO)N1C(=O)[C@@H]2C3C(=O)OCCC/C=C\[C@H]3OC23C=CCN(Cc2ccccc2)C(=O)[C@@H]13 (stereo not given in full) | 0.598 | -0.217 | -0.0744 | 0.648 | -0.376 | 1.43 | 1.58 | 0.597 (inactive) | -0.406 | -0.134 | -0.928 | -0.43 (inactive) | -0.912 (inactive) | -0.542 (inactive) | 1.18 | 1.3 (inactive) | -0.0598 | -0.989 | -0.0928 | -0.148
